Measured values taken from PubChem BioAssay AID1159580 (chemical genetic matrix, 2015).
Among all 5,500 compounds or so, about 2,000 (36%) were called active. Not shown: some 18% with an inconclusive outcome. Rule as the data show it: active = normalized growth mostly below about 0.91 (no sharp cut-off); inconclusive = no clear call, values can overlap the other calls; inactive = mostly above about 0.92. Some of the results follow.

Experiment: chemical genetic growth profiling, strain panel (AID 1159580);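 also: tested at 20 µM; growth read once vehicle control cultures reached saturation at 30 °C; 1 = growth at the plate median or of vehicle wells; lower values mean less growth of the strain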
Conditions: growth OD

Measured: normalized growth

CC1(C)C(=O)[C@@H]2C[C@@]3(O)C4=CC(=O)O[C@@H](c5ccoc5)[C@]4(C)CCC3[C@@](C)(C2=O)[C@H]1CC(=O)O (some centres not stated)
inactive: S. cerevisiae deletion strains, locus YJR066W, strain TOR1, hits give low values 0.941 | S. cerevisiae deletion strains, locus YKL009W, strain mrt4, hits give low values 0.998 | S. cerevisiae deletion strains, locus YKL068W, hits give low values 1 | S. cerevisiae deletion strains, locus YKL085W, strain MDH1 (second series), hits give low values 0.99 | S. cerevisiae deletion strains, locus YKL085W, strain MDH1, hits give low values 0.99 | S. cerevisiae deletion strains, locus YKL160W, strain elf1, hits give low values 1.01 | S. cerevisiae deletion strains, locus YKR001C, strain vps1, hits give low values 0.992 | S. cerevisiae deletion strains, locus YKR026C, strain gcn3, hits give low values 1.01 | S. cerevisiae deletion strains, locus YKR091W, strain srl3, hits give low values 1 | S. cerevisiae deletion strains, locus YLL001W, strain dnm1, hits give low values 1.01 | S. cerevisiae deletion strains, locus YLL026W, hits give low values 1.01 | S. cerevisiae deletion strains, locus YLL041C, strain sdh2, hits give low values 1.01 | S. cerevisiae deletion strains, locus YLR027C, strain aat2, hits give low values 1.01 | S. cerevisiae deletion strains, locus YLR039C, strain RIC1, hits give low values 1.1 | S. cerevisiae deletion strains, locus YLR058C, strain SHM2, hits give low values 1.01 | S. cerevisiae deletion strains, locus YLR102C, strain apc9, hits give low values 0.997 | S. cerevisiae deletion strains, locus YLR113W, strain HOG1, hits give low values 0.986 | S. cerevisiae deletion strains, locus YLR221C, strain rsa3, hits give low values 1.01 | S. cerevisiae deletion strains, locus YLR258W, strain gsy2, hits give low values 0.996 | S. cerevisiae deletion strains, locus YLR262C, strain YPT6 (second series), hits give low values 1.01 | S. cerevisiae deletion strains, locus YLR262C, strain YPT6, hits give low values 1.08 | S. cerevisiae deletion strains, locus YLR268W, strain sec22, hits give low values 1 | S. cerevisiae deletion strains, locus YLR320W, strain mms22, hits give low values 0.995 | S. cerevisiae deletion strains, locus YLR330W, strain CHS5, hits give low values 1 | S. cerevisiae deletion strains, locus YLR342W, strain FKS1, hits give low values 0.997 | S. cerevisiae deletion strains, locus YLR357W, strain rsc2, hits give low values 1 | S. cerevisiae deletion strains, locus YLR370C, strain arc18, hits give low values 1.01 | S. cerevisiae deletion strains, locus YLR371W, strain rom2, hits give low values 1.01 | S. cerevisiae deletion strains, locus YLR384C, strain iki3, hits give low values 0.992 | S. cerevisiae deletion strains, locus YLR418C, strain cdc73, hits give low values 1 | S. cerevisiae deletion strains, locus YML016C, strain PPZ1, hits give low values 1 | S. cerevisiae deletion strains, locus YML032C, strain rad52, hits give low values 0.983 | S. cerevisiae deletion strains, locus YML120C, strain ndi1, hits give low values 1.02 | S. cerevisiae deletion strains, locus YML124C, strain tub3, hits give low values 1 | S. cerevisiae deletion strains, locus YMR058W, strain fet3, hits give low values 1.02 | S. cerevisiae deletion strains, locus YMR078C, strain ctf18, hits give low values 0.985 | S. cerevisiae deletion strains, locus YMR125W, strain sto1, hits give low values 0.997 | S. cerevisiae deletion strains, locus YMR129W, hits give low values 1 | S. cerevisiae deletion strains, locus YMR205C, strain PFK2, hits give low values 0.999 | S. cerevisiae deletion strains, locus YMR223W, strain ubp8, hits give low values 0.99 | S. cerevisiae deletion strains, locus YMR231W, strain pep5, hits give low values 0.976 | S. cerevisiae deletion strains, locus YMR263W, strain SAP30, hits give low values 1.02 | S. cerevisiae deletion strains, locus YMR307W, strain GAS1, hits give low values 1.06 | S. cerevisiae deletion strains, locus YNL067W, strain RPL9B, hits give low values 1 | S. cerevisiae deletion strains, locus YNL071W, strain lat1, hits give low values 1.01 | S. cerevisiae deletion strains, locus YNL128W, strain TEP1, hits give low values 1.02 | S. cerevisiae deletion strains, locus YNL183C, strain NPR1, hits give low values 0.946 | S. cerevisiae deletion strains, locus YNL209W, strain ssb2, hits give low values 1.03 | S. cerevisiae deletion strains, locus YNL233W, strain BNI4, hits give low values 1.02 | S. cerevisiae deletion strains, locus YNL248C, strain rpa49, hits give low values 1.02 | S. cerevisiae deletion strains, locus YNL250W, strain rad50, hits give low values 1 | S. cerevisiae deletion strains, locus YNL271C, strain bni1, hits give low values 1 | S. cerevisiae deletion strains, locus YNL298W, strain CLA4, hits give low values 0.977 | S. cerevisiae deletion strains, locus YNL307C, strain MCK1, hits give low values 0.99 | S. cerevisiae deletion strains, locus YNL322C, strain KRE1 (second series), hits give low values 0.999 | S. cerevisiae deletion strains, locus YNR049C, strain mso1, hits give low values 0.999 | S. cerevisiae deletion strains, locus YNR052C, strain pop2, hits give low values 0.984 | S. cerevisiae deletion strains, locus YOL006C, strain TOP1, hits give low values 1.09 | S. cerevisiae deletion strains, locus YOL012C, strain htz1 0.886 | S. cerevisiae deletion strains, locus YOL147C, strain pex11, hits give low values 0.995 | S. cerevisiae deletion strains, locus YOR001W, strain rrp6, hits give low values 1.03 | S. cerevisiae deletion strains, locus YOR061W, strain CKA2, hits give low values 1.01 | S. cerevisiae deletion strains, locus YOR069W, strain VPS5, hits give low values 1.01 | S. cerevisiae deletion strains, locus YOR070C, strain gyp1, hits give low values 1.01 | S. cerevisiae deletion strains, locus YOR080W, strain dia2, hits give low values 1 | S. cerevisiae deletion strains, locus YOR083W, strain WHI5, hits give low values 1 | S. cerevisiae deletion strains, locus YOR106W, strain vam3, hits give low values 1.01 | S. cerevisiae deletion strains, locus YOR136W, strain idh2, hits give low values 0.989 | S. cerevisiae deletion strains, locus YOR144C, strain elg1, hits give low values 0.989 | S. cerevisiae deletion strains, locus YOR184W, strain ser1, hits give low values 1.01 | S. cerevisiae deletion strains, locus YOR231W, strain MKK1, hits give low values 0.998 | S. cerevisiae deletion strains, locus YOR265W, strain rbl2, hits give low values 1.02 | S. cerevisiae deletion strains, locus YOR270C, strain vph1, hits give low values 1.06 | S. cerevisiae deletion strains, locus YOR290C, strain snf2, hits give low values 1.01 | S. cerevisiae deletion strains, locus YOR316C, strain cot1, hits give low values 0.994 | S. cerevisiae deletion strains, locus YPL051W, strain arl3, hits give low values 1.05 | S. cerevisiae deletion strains, locus YPL078C, strain atp4, hits give low values 1.01 | S. cerevisiae deletion strains, locus YPL106C, strain sse1, hits give low values 1.04 | S. cerevisiae deletion strains, locus YPL240C, strain hsp82, hits give low values 1.01 | S. cerevisiae deletion strains, locus YPL241C, strain CIN2, hits give low values 1.01 | S. cerevisiae deletion strains, locus YPL256C, strain CLN2, hits give low values 0.984 | S. cerevisiae deletion strains, locus YPR119W, strain clb2, hits give low values 0.991 | S. cerevisiae deletion strains, locus YPR141C, strain kar3, hits give low values 1.01 | S. cerevisiae deletion strains, locus YPR163C, strain tif3, hits give low values 0.99 | S. cerevisiae deletion strains, locus YPR167C, strain met16, hits give low values 1 | S. cerevisiae deletion strains, strain wtn01, hits give low values 1.01 | S. cerevisiae strains, strain wild type, hits give low values 1.01
